According to PubChem BioAssay:
Inconclusive results are not listed. Activity calls are given as the source filed them. Unless noted, the limit is not given here; nearly all actives have AC50 up to about 26 µM.

What was measured:
[1] = growth inhibition of DIPG glioma cells, dose response, cell-based, SU-DIPG-XVII, MIPE5.0, CellTiter-Glo, qHTS (AID 1347060); conditions: SU-DIPG-XVII viability, CellTiter-Glo ATP luminescence;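 as to AC50: cells exposed to compound for 48 hours before viability readout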
[2] = growth inhibition of DIPG glioma cells, dose response, cell-based, SU-DIPG-IV, MIPE4.0, CellTiter-Glo, qHTS (AID 1347063; cut-off not given, nearly all actives have AC50 up to about 30 µM;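 also: compound exposure lasted 48 hours before the viability readout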); conditions: SU-DIPG-IV viability, CellTiter-Glo ATP luminescence
[3] = growth inhibition of DIPG glioma cells, dose response, cell-based, SU-DIPG-XIII, MIPE5.0, CellTiter-Glo, qHTS (AID 1347064; cut-off not given, nearly all actives have AC50 up to about 23 µM;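 as to AC50: cells exposed to compound for 48 hours before the viability read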); conditions: SU-DIPG-XIII viability, CellTiter-Glo ATP luminescence
[4] = SU-DIPG-VI glioma cell viability, MIPE4.0 library, CellTiter-Glo luminescence, qHTS (AID 1347066; cut-off not given, nearly all actives have AC50 up to about 30 µM;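 also: cells exposed to compound for 48 hours before readout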); conditions: CellTiter-Glo ATP luminescence
[5] = JHH-DIPG-1 glioma cell viability, MIPE5.0 library, CellTiter-Glo luminescence, qHTS (AID 1347067); conditions: JHH-DIPG-1 glioma viability, CellTiter-Glo ATP luminescence;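 also: cells exposed to compound for 48 hours before readout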
[6] = viability loss in pontine glioma line – cell-based, SU-DIPG-XXV, MIPE5.0, CellTiter-Glo, qHTS, dose response (AID 1347065); conditions: CellTiter-Glo ATP luminescence;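 also: cells exposed to compound for 48 hours before ATP readout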
[7] = SU-DIPG-XXV glioma cell viability, MIPE5.0 library, qHTS (AID 1347068; cut-off not given, nearly all actives have IC50 up to about 30 µM)
[8] = sensitizers of A549 cells to miR-34 induction, primary screen, imaging, A549 dox-inducible miR-34, nuclei and caspase counts (AID 1347080;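 active = compounds whose cell count with miR-34 switched on is under 0.7 times the count with it off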); conditions: A549 miR-34 inducible, Hoechst nuclei count, 48 h
[9] = modifiers of HSF1 nuclear foci, imaging, Selleck Cancer Library (AID 1347162; in the data active = plate-normalised HSF1 focus index below about 0.46); conditions: human cells, at 10 µM; SSMD: measured here: HSF1 foci SSMD mean; cell count: measured here: cell number; plate-normalised HSF1 focus index: stronger effect = lower value
[10] = survival rescue of mitochondrial mutant cells in low glucose, primary screen, MELAS cybrids, Rieske KO mouse fibroblasts, CellTiter-Glo (AID 1508586;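 active = mean z-score across replicates of 1.96 or higher in either the MELAS or the Rieske mutant cell line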;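 also: z relative to plate mean and SD of compound and empty wells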)
[11] = ovarian cancer cell viability with rucaparib, profiling panel, oncology-focused library, rucaparib conditional (AID 1508598;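 active = normalized viability below 100% at a tested concentration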); conditions: patient-derived ovarian cancer cells, CellTiter-Glo viability, 144 h, stronger effect = lower value
[12] = stronger effect = lower value, cell number ratio, induced over uninduced
[13] = measured here: relative caspase fold change +Dox/-Dox
[14] = measured here: total cells with miR-34 induction, stronger effect = lower value
[15] = measured here: total cells without miR-34 induction
[16] = MELAS cybrid survival, CellTiter-Glo 48 h, stronger effect = higher value
[17] = Rieske KO mouse fibroblast survival, CellTiter-Glo 72 h

N#C/C(=C1/Nc2ccccc2S1)c1ccnc(OCc2ccc(CN3CCOCC3)cc2)n1
active: AC50 [1] 14.8 µM | AC50 [2] 0.0209 µM | AC50 [3] 14.8 µM | AC50 [4] 0.743 µM | AC50 [5] 20.9 µM

NC(=O)C1CCCc2c1[nH]c1ccc(Cl)cc21 (stereo not drawn)
1.46: SSMD [9]
-0.725: z-score [10, 17]
active: viability ([11]; at 0.000305 µM, OCI-P5x cells, with rucaparib 20 µM, 100% = cells with rucaparib alone) 92.1% | viability ([11]; at 0.000305 µM, OCI-P5x cells, without rucaparib) 96.9% | viability ([11]; at 5 µM, OCI-C5x cells, with rucaparib 10 µM, 100% = cells with rucaparib alone) 100% | viability ([11]; at 5 µM, OCI-P5x cells, with rucaparib 20 µM, 100% = cells with rucaparib alone) 95%
0.695: fold change [8, 13]
6830: cell count [9]
7260: cell count [8, 15]
7360: cell count [8, 14]
inactive: outcome [1] | outcome [3] | outcome [6] | outcome [4] | outcome [5] | outcome [7] | fold change [8, 12] 1.01 | plate-normalised HSF1 focus index [9] 1.08 | z-score [10, 16] -0.456 | viability ([11]; at 0.000305 µM, OCI-C5x cells, with rucaparib 10 µM, 100% = cells with rucaparib alone) 114% | viability ([11]; at 0.000305 µM, OCI-C5x cells, without rucaparib) 113% | viability ([11]; at 0.00122 µM, OCI-C5x cells, with rucaparib 10 µM, 100% = cells with rucaparib alone) 118% | viability ([11]; at 0.00122 µM, OCI-C5x cells, without rucaparib) 119% | viability ([11]; at 0.00122 µM, OCI-P5x cells, with rucaparib 20 µM, 100% = cells with rucaparib alone) 109% | viability ([11]; at 0.00122 µM, OCI-P5x cells, without rucaparib) 101% | viability ([11]; at 0.00488 µM, OCI-C5x cells, with rucaparib 10 µM, 100% = cells with rucaparib alone) 117% | viability ([11]; at 0.00488 µM, OCI-C5x cells, without rucaparib) 114% | viability ([11]; at 0.00488 µM, OCI-P5x cells, with rucaparib 20 µM, 100% = cells with rucaparib alone) 105% | viability ([11]; at 0.00488 µM, OCI-P5x cells, without rucaparib) 111% | viability ([11]; at 0.0195 µM, OCI-C5x cells, with rucaparib 10 µM, 100% = cells with rucaparib alone) 106% | viability ([11]; at 0.0195 µM, OCI-C5x cells, without rucaparib) 115% | viability ([11]; at 0.0195 µM, OCI-P5x cells, with rucaparib 20 µM, 100% = cells with rucaparib alone) 109% | viability ([11]; at 0.0195 µM, OCI-P5x cells, without rucaparib) 116% | viability ([11]; at 0.0781 µM, OCI-C5x cells, with rucaparib 10 µM, 100% = cells with rucaparib alone) 113% | viability ([11]; at 0.0781 µM, OCI-C5x cells, without rucaparib) 112% | viability ([11]; at 0.0781 µM, OCI-P5x cells, with rucaparib 20 µM, 100% = cells with rucaparib alone) 105% | viability ([11]; at 0.0781 µM, OCI-P5x cells, without rucaparib) 117% | viability ([11]; at 0.313 µM, OCI-C5x cells, with rucaparib 10 µM, 100% = cells with rucaparib alone) 112% | viability ([11]; at 0.313 µM, OCI-C5x cells, without rucaparib) 124% | viability ([11]; at 0.313 µM, OCI-P5x cells, with rucaparib 20 µM, 100% = cells with rucaparib alone) 105% | viability ([11]; at 0.313 µM, OCI-P5x cells, without rucaparib) 120% | viability ([11]; at 1.25 µM, OCI-C5x cells, with rucaparib 10 µM, 100% = cells with rucaparib alone) 109% | viability ([11]; at 1.25 µM, OCI-C5x cells, without rucaparib) 118% | viability ([11]; at 1.25 µM, OCI-P5x cells, with rucaparib 20 µM, 100% = cells with rucaparib alone) 107% | viability ([11]; at 1.25 µM, OCI-P5x cells, without rucaparib) 120% | viability ([11]; at 5 µM, OCI-C5x cells, without rucaparib) 124% | viability ([11]; at 5 µM, OCI-P5x cells, without rucaparib) 114%

O=C(NOCCO)c1ccc2cncn2c1Nc1ccc(I)cc1F
active: AC50 [1] 0.148 µM | AC50 [3] 0.148 µM | AC50 [6] 0.332 µM | AC50 [5] 0.105 µM

CCOc1cc(C(C)(C)C)ccc1C1=N[C@@](C)(c2ccc(Cl)cc2)[C@@](C)(c2ccc(Cl)cc2)N1C(=O)N1CCN(CC(=O)N2CCOCC2)CC1
active: AC50 [1] 11.5 µM | AC50 [3] 14.5 µM | AC50 [6] 10.3 µM

Cc1nc([C@](C)(O)CO)sc1-c1cnc(N)c(O[C@H](C)c2cc(F)ccc2-n2nccn2)c1
active: AC50 [1] 8.33 µM | AC50 [3] 1.48 µM | AC50 [6] 2.63 µM

OC1CCC(Nc2ncc3nc(Nc4c(F)cc(F)cc4F)n([C@@H]4CCOC4)c3n2)CC1 (stereo partly drawn)
inactive: outcome [1] | outcome [3] | outcome [6] | outcome [4] | outcome [5] | outcome [7]

O=C(Nc1ccc2[nH]nc(-c3ccncc3)c2c1)[C@@H]1CCN(CC(=O)N2CCN(c3ccc(-c4ncccn4)cc3)CC2)C1
active: AC50 [1] 1.05 µM | AC50 [3] 1.48 µM | AC50 [6] 1.05 µM | AC50 [5] 0.525 µM

Cn1cncc1C(N)(c1ccc(Cl)cc1)c1ccc2c(c1)c(-c1cccc(Cl)c1)cc(=O)n2C (stereo not drawn)
active: AC50 [1] 18.6 µM | AC50 [3] 16.6 µM | AC50 [6] 8.33 µM | AC50 [5] 18.6 µM

O=C(O)CCCCC(CCSCc1ccccc1)SCc1ccccc1 (stereo not drawn)
inactive: outcome [1] | outcome [3] | outcome [6] | outcome [4] | outcome [5] | outcome [7] | fold change [8, 12] 0.896 | z-score [10, 16] -0.291
9470: cell count [8, 14]
0.614: z-score [10, 17]
0.838: fold change [8, 13]
10600: cell count [8, 15]

Cc1ccc(C(=O)OCc2ccc([C@@H](CN)C(=O)Nc3ccc4cnccc4c3)cc2)c(C)c1
active: AC50 [1] 12.9 µM | AC50 [3] 14.4 µM | AC50 [6] 9.1 µM

Nc1ccc(/C=C/C(=O)NCc2cc3cc(-c4ccc(C(=O)N5CCC(F)(F)CC5)cc4)cc(-c4ccc(F)cc4)c3o2)cn1
active: AC50 [1] 0.105 µM | AC50 [3] 0.372 µM | AC50 [6] 0.742 µM | AC50 [5] 0.525 µM

CCO[C@@H]1OC(=O)C[C@@H]1NC(=O)[C@@H]1CCCN1C(=O)[C@@H](NC(=O)c1ccc(N)c(Cl)c1)C(C)(C)C
active: AC50 [1] 23.5 µM
inactive: outcome [3] | outcome [6] | outcome [4] | outcome [5] | outcome [7]

Cc1cc(O)c(-c2ccc([C@@H](C)CN)cc2)c2c1[nH]c(=O)c1sccc12
active: AC50 [1] 0.118 µM | AC50 [3] 0.148 µM | AC50 [6] 0.148 µM

CCOc1ccc(Cc2cc([C@@H]3O[C@H](CO)[C@@H](O)[C@H](O)[C@H]3O)ccc2Cl)cc1
1.4: SSMD [9]
inactive: outcome [1] | outcome [3] | outcome [6] | outcome [4] | outcome [5] | outcome [7] | plate-normalised HSF1 focus index [9] 1.07
6780: cell count [9]

CCCCN(CCCC)C(=O)CN1C[C@H](c2ccc3c(c2)OCO3)[C@@H](C(=O)O)[C@@H]1c1ccc(OC)cc1
inactive: outcome [1] | outcome [3] | outcome [6] | outcome [5]

CC(C)(C)NC(=O)c1cncn1C1CCN(c2ccc(-c3nnc(C(F)(F)F)o3)cn2)CC1
active: AC50 [1] 10.5 µM | AC50 [3] 5.9 µM | AC50 [6] 1.48 µM

COc1cc(OC)cc(N(CCNC(C)C)c2ccc3ncc(-c4cnn(C)c4)nc3c2)c1
active: AC50 [1] 0.0661 µM | AC50 [3] 0.0661 µM | AC50 [6] 0.0833 µM
